# Screening results from PubChem BioAssay.
# ssDAF-12 act = S. stercoralis DAF-12 nuclear receptor activators, primary screen, cell-based, luminescence, HEK293, GRIP1 co-expression, lit1-tk-luc; Nuclear hormone receptor DAF-12 (Strongyloides stercoralis); HEK293 ssDAF-12/GRIP1 lit1-tk-luc reporter; % of 3 µM dafachronic acid response; activation, % at 6.8 µM; actives 1% (n = 370,000); AID 652126, 2013;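 active = activation above the mean over all tested compounds plus 3 SD, cut at about 0.9% in these data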
# hcDAF12 agonist = H. contortus DAF-12 nuclear receptor activators, primary screen, cell-based, luminescence, HEK293, lit1-tk-luc reporter; HEK293 hcDAF-12 lit1-tk-luc reporter; 0% DMSO, 100% Δ7-dafachronic acid; activation, % at 6.8 µM; actives 1.4% (n = 370,000);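 active = activation above the mean of all tested compounds plus 3 SD, cut at about 5.5% in these data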
# DAX1 inh-1 = DAX1 (NR0B1) inhibitors, primary screen, cell-based, HEK293, Gal4-DAX1, luciferase luminescence. inhibition, % at 6.75 µM. Nuclear receptor subfamily 0 group B member 1 (Homo sapiens), P51843. HEK293 Gal4-DAX1 luciferase reporter. AID 504766, 2011. actives 0.99% (n = 340,000);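 active = inhibition above the mean over all tested compounds plus 3 SD, cut at about 4.2% in these data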;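 also: inhibition shows as a rise in luminescence from relieved DAX1 repression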
# DAX1 inh-2 = DAX1 (NR0B1) inhibitors on StAR promoter, primary screen, cell-based, luminescence, SF-1 (NR5A1), full-length DAX-1. HEK293T StAR-luciferase reporter, SF-1/DAX-1 repression relief. inhibition, % at 6.8 µM. actives 1.1% (n = 370,000). AID 652010, 2013;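 active = inhibition above the mean over all tested compounds plus 3 SD, cut at about 3.6% in these data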;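 also: higher inhibition means more luminescence from relief of DAX-1 repression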
# hgDAF12 agonist = H. glycines DAF-12 receptor agonists, primary screen, cell-based, luminescence, HEK293, GAL4 fusion, UAS-luciferase; AID 687014, 2013; activation, % at 6.8 µM; Nuclear hormone receptor DAF-12 (Heterodera glycines), GAL4 fusion; actives 1.8% (n = 370,000); HEK293 GAL4-hgDAF12 UAS-luciferase reporter, agonist luminescence; normalized to butyrate control;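 active = activation above a cutoff set at the mean of all screened compounds plus 3 SD, cut at about 10% in these data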
# LXR ag = LXR agonists, Gal4 luciferase reporter, confirmation, counter-screen for hcDAF-12 agonist project, cell-based, luminescence, HEK293, H. contortus campaign | shares compounds with hcDAF12 agonist | HEK293 Gal4-LXR tk-luc reporter, 24 h; normalized: DMSO 0%, positive control 100% | activation, % at 6.8 µM | 3,400 tested, under 10 active | AID 743027, 2013;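 active = mean percent activation of the reporter above a cutoff set as the average over tested compounds plus their standard deviation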
# Target sequence (P55055 whole entry, looked up, the tested form may be a part): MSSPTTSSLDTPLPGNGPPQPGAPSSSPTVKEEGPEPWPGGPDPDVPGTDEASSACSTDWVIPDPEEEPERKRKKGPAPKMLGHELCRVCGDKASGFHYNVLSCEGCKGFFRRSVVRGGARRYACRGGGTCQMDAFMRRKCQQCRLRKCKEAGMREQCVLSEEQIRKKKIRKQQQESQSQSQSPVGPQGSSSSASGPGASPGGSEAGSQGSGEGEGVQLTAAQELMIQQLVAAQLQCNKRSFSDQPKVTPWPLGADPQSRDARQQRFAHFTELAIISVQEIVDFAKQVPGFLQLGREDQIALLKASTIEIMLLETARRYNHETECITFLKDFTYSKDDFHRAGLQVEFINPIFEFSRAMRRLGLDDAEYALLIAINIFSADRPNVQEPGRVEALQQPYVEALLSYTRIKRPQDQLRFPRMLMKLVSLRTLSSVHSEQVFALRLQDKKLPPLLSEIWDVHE
# hcDAF12 conf = H. contortus DAF-12 receptor agonists, confirmation, cell-based, luminescence, HEK293, lit1-tk-luc, triplicate | activation, % at 6.8 µM | HEK293 hcDAF-12 lit1-tk-luc reporter; % of Δ7-dafachronic acid response | AID 743032, 2013 | actives 61% (n = 3,400) | shares compounds with hcDAF12 agonist;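 active = mean activation across triplicate tests above the threshold derived from the earlier primary screen, cut at about 5.5% in these data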
# Numbers stand for hits; i = inactive; nt = no result given. Hits are enriched below; roughly 4.1% of the tested compounds scored in any of these assays.
SMILES,ssDAF-12 act,hcDAF12 agonist,DAX1 inh-1,DAX1 inh-2,hgDAF12 agonist,LXR ag,hcDAF12 conf
COc1ccc2nc3cc(Cl)ccc3c(C#N)c2c1,i,i,i,i,i,nt,nt
NCCN1CCN(S(=O)(=O)c2ccc3c(c2)CCN3C(=O)C2CCC2)CC1,i,i,nt,i,i,nt,nt
C=CC[C@]12C=C(OC)C(=O)C=C1O[C@@H](c1ccc3c(c1)OCO3)[C@H]2C,i,i,i,i,i,nt,nt
C/C(=N\Nc1nc2c(s1)CCCC2)c1ccccc1,1.4,7.4,i,i,i,i,11
C(=N\Nc1ccccc1)/c1nc2ccccc2s1,3.8,18.5,4.8,i,23.8,i,23.5
CC(C)[C@@H](C)/C=C/[C@@H](C)[C@H]1CC[C@@H]2[C@]1(C)CCC1[C@]23C=C[C@]2(C[C@@H](O)CC[C@]12C)N(c1ncc(C(F)(F)F)cc1Cl)O3 (stereo partly specified),i,i,nt,i,i,nt,nt
CC(C)CN1C(=O)[C@@]2(CC(=O)N(C)C2c2ccccc2)c2cc(-n3cc(-c4ccccc4)nn3)ccc21 (stereo partly specified),i,i,nt,i,i,nt,nt
COc1ccc(CNC(=O)C(=O)c2cn(CC(=O)N3CCCC3)c3ccccc23)cc1,i,7.2,i,i,i,i,i
C=CCN1C(=O)C(=O)N(Cc2nc3ccccc3s2)C1=O,1.2,9.6,i,i,i,i,9.7
COc1ccccc1C(=O)NNC(=O)c1ccccc1,1.0,10.3,6.0,i,i,i,11.0
CC(=O)Oc1ccc(/C=C2/CCc3ccccc3C2=O)cc1,i,7.3,i,i,i,i,i
C/C(=N\NC(=O)c1cccc([N+](=O)[O-])c1)c1ccncc1,i,i,i,i,i,nt,nt
Cc1ccccc1/C=N/NC(=O)CSc1nc2ccccc2o1,i,i,i,i,i,nt,nt
O=c1oc2c(O)cccc2cc1-c1nc2ccccc2[nH]1,i,8.1,i,i,i,i,i
COc1ccccc1C(=O)NNC(=O)c1ccc(NS(=O)(=O)c2cccs2)cc1,i,10,i,i,i,i,6.4
C[C@@H]1CCN(C2CC2)S(=O)(=O)c2ccc(N3CC[C@@H](N(C)C)C3)cc2O1,i,i,nt,i,i,nt,nt
Cc1cc(N2CCOCC2)n2ncc(-c3ccccc3)c2n1,i,9.4,i,i,i,i,15.8
CCN(CC)C(=O)N1CCc2ccccc21,i,6.7,i,i,i,i,i
Oc1cccc(-c2nnc(-c3cccc(O)c3)nn2)c1,2.3,11.9,i,4.1,i,i,16.8
O=S(=O)([N-]c1nc2ccccc2nc1-[n+]1ccc(-c2ccncc2)cc1)c1ccccc1,i,6.9,i,i,i,i,i
Cc1cc(C)c2c(N)c(C(=O)Nc3ccc(C)c(C)c3)sc2n1,1.6,8.3,8.0,i,i,i,9.5
CCCC1CCC2(CC1)CCC2OC(=O)Nc1cccc(C(F)(F)F)c1 (stereo unspecified),i,i,nt,nt,i,nt,nt
Cn1c(CC(=O)Nc2ccccc2F)nnc1SCC(=O)N1CCOCC1,i,i,i,i,i,nt,nt
Cc1ccc(Nc2nc(CSc3nnc(-c4cccnc4)n3-c3ccccc3C)cs2)cc1,i,i,i,i,i,nt,nt
COc1ccccc1C(=O)N/N=C(\C)CC(=O)Nc1ccccn1,i,7.3,i,i,i,i,6.0
Cn1ccnc1C(=O)O[C@@H]1CCC[C@@]2(C(=O)N(Cc3ccccc3)c3ccccc32)[C@H]1NC(=O)CCc1ccccc1,i,i,nt,i,i,nt,nt
CN1CCC(=NNC(=O)C(=O)NC(C)(C)C)CC1,i,i,i,i,i,nt,nt
COc1ccc(-n2c(SCC(=O)Nc3ccc(C(N)=O)cc3)nc3c([nH]c4ccccc43)c2=O)cc1OC,0.9,9.7,i,i,i,i,8.8
